# Measurements as given in PubChem BioAssay AID624297 (National Center for Advancing Translational Sciences (NCATS), 2012).
# The whole screen tested about 340,000 compounds, of which about 6,200 (1.8%) were called active. About 10% were inconclusive and are not listed. The list comes from a sample in which actives are over-represented; it also holds similar structures and randomly drawn compounds. Where a call stands in place of a potency, no number is given. Unmarked numbers belong to inactive results. Calls come from the whole dose curve; as a rule, active = well fitted activation curve with a large enough effect; inconclusive = small, poorly fitted or top-dose-only effect; inactive = no such curve, though single readings can be large or run the other way.
# Experiment: A quantitative high throughput screen for small molecules that induce DNA re-replication in SW480 colon adenocarcinoma cells. Note: nearly all actives have a fitted effect of over 55% in size.
# Details: Hoechst DNA content imaging, 48 h; series mostly up to 46.1 µM
# In short: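 Image-based DNA-content assay: after two days of treatment, nuclei were labelled with the DNA dye Hoechst and imaged, and hits were compounds raising the count of nuclei showing high fluorescence intensity.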
# Potency is the fitted concentration of half-maximal effect.
SMILES,Potency,re-replication activation
Cc1ccc(CCC(=O)Nc2ncc(Cc3cc(Cl)ccc3Cl)s2)o1,1.64 µM (active),–
Cc1ccc(O)c(-c2cc(C(=O)Nc3c(C)n(C)n(-c4ccccc4)c3=O)[nH]n2)c1,0.058 µM (active),–
NC1=NOC(=O)C1C1CCCCC1 (stereo not given),inactive,–
C#CCNC(=O)C1=C[C@@H](c2ccccc2)[C@H](CCCO)[C@@H](OCC)O1,23.1 µM (active),–
CC/C(=C(/c1ccccc1)c1ccc(OCC[N+](C)(C)C)cc1)c1ccccc1,inactive,–
CCN(CC)S(=O)(=O)c1ccc(N2CCCC2)c(NC(=O)c2ccc([N+](=O)[O-])o2)c1,13 µM (active),–
O=C(COC(=O)CSc1ccccc1)Nc1ccc(F)cc1F,inactive,–
CCOc1ccc2nc(NCCNC(=O)C(C)(C)C)c(C)cc2c1,inactive,–
O=[N+]([O-])c1cccc2ncccc12,inactive,–
CCN(c1ccccc1)S(=O)(=O)c1ccc(C(=O)Nc2nccs2)cc1,inactive,–
COc1cc(C(=O)CCc2ccc3c(c2)OCO3)cc(OC)c1OC,inactive,–
Cc1cccc(NC(=O)c2ccc([N+](=O)[O-])o2)c1,3.66 µM (active),–
C#CCOCCOCCOCCNc1nc(N2CCN(C(=O)C([C@@H](C)O)n3cc([C@@H](N)CCCCN)nn3)CC2)nc(N2CCN(C(=O)[C@H](CCCCN)n3cc(CN)nn3)CC2)n1 (stereo not given in full),inactive,–
O=C(N/N=C/c1ccccc1O)C1CCCC1,4.61 µM (active),–
CCOC(=O)c1cnc2sccn2c1=O,14.6 µM (active),–
CCOc1cc(NC(=O)c2ccccc2C(=O)O)c(OCC)cc1NC(=O)c1ccccc1F,inactive,–
Cc1c(C(=O)N2CCCc3ccccc32)sc2nc(-c3ccccc3)cn12,inactive,–
CC(OC(=O)c1ccc([N+](=O)[O-])cc1)C(=O)NCC1CCCCC1 (stereo not given),inactive,–
CC(NC(=O)c1ccccc1)C(=O)OCC(=O)Nc1cccc(S(=O)(=O)N2CCCC2)c1 (stereo not given),inactive,–
CC(C)NC(=O)Nc1cccc2c1O[C@@H](CN(C)S(=O)(=O)c1ccc(F)cc1)[C@@H](C)CN([C@H](C)CO)C2=O,inactive,–
CCOc1ccc(-n2c(SCC(=O)OC)nc3sc4c(c3c2=O)CCN(C)C4)cc1,inactive,–
C=CCn1c(SCC(=O)c2c(N)n(C)c(=O)n(C)c2=O)nc2sc(CC)cc2c1=O,inactive,–

SMILES,Potency,re-replication activation
O=C(Nc1nnc(Cc2ccc(Cl)cc2)s1)c1ccncc1,inactive,–
CCCn1nc(NS(=O)(=O)c2ccccc2)c2cc3cc(C)ccc3nc21,inactive,–
CC[C@]1(C(=O)OC)[C@H]2C(=O)N(Cc3ccccc3)C(=O)[C@H]2[C@H]2CN=C(SCc3ccc(Cl)cc3)N21,inactive,–
COc1ccc(C)cc1NC(=O)CN1c2cccc3cccc(c23)S1(=O)=O,inactive,–
CC(=O)c1ccc(Oc2cc(C)nc(-n3nc(C)cc3C)n2)cc1,1.84 µM (active),–
COc1ccccc1C1C2=C(COC2=O)Nc2cc3c(cc21)OCO3 (stereo not given),inactive,–
Oc1ccccc1CN1CCN(C(c2ccccc2)c2ccccc2)CC1,inactive,–
O=[N+]([O-])c1ccc(Sc2n[nH]c(-c3ccco3)n2)nc1,inactive,–
COc1ccc([N+](=O)[O-])cc1NC(=O)COC(=O)/C=C/c1ccco1,inactive,–
O=C(NCCC1CCCCN1S(=O)(=O)c1ccc(F)cc1)C(=O)NC1CC1 (stereo not given),inactive,–
CC(=O)NC(CC(=O)Nc1ccc(S(=O)(=O)N2CCOCC2)cc1)c1ccccc1 (stereo not given),inactive,–
CC[C@]12c3[nH]c4cc(CCC(=O)N(C)C)ccc4c3CCN1C(=O)[C@@H](CC(=O)NCCCn1ccnc1)C[C@@H]2C(=O)N1CCN(C(=O)C2CC2)CC1,inactive,–
COc1cc(/C=C/CNC[C@H]2O[C@@H](n3cnc(C(N)=O)n3)[C@H](O)[C@@H]2O)ccc1O,inactive,–
NCCN1CCN2C(=O)CN(C(=O)c3ccccc3)CC12 (stereo not given),inactive,–
COc1ccccc1NC(=O)CSc1nc2sc3c(c2c(=O)n1-c1ccccc1)CCN(C)C3,inactive,–
O=[N+]([O-])c1ccccc1/C=C/CN1CCCC(CO)C1 (stereo not given),inactive,–
CCN(C[C@H]1N[C@@](CC)(C(=O)OC)[C@H]2C(=O)N(C)C(=O)[C@@H]12)C(=O)Nc1ccc(F)cc1,inactive,–
Cc1ccc(OCCCn2c(=O)oc3ccccc32)cc1,inactive,–
O=C1COc2c1ccc(O)c2O,inactive,–
CCNC(=O)c1ccc(OCC(=O)Nc2ccc(F)cc2)c(OC)c1,inactive,–
CC(C)(C)c1cc(C(=O)NN)n(Cc2ccc(Cl)cc2Cl)n1,11.6 µM (active),–
COc1ccc(COC(=O)NC(C(=O)O)c2ccccc2)cc1 (stereo not given),inactive,–

SMILES,Potency,re-replication activation
CCC(CO)Oc1cc(NC(=O)c2cccc3ccccc23)c2ncn(C(C)C)c2c1 (stereo not given),–,-5.66% [at 9.22 µM]
COC(=O)c1c(CCl)noc1C(=O)NC(C)C,20.6 µM (active),–
CC(CNC(=O)Cn1cnc2c(OCc3ccccc3)ncnc21)c1ccccc1 (stereo not given),inactive,–
Cc1cc(C(=O)COc2ccc(Br)cc2F)c(C)n1C1CC1,inactive,–
COc1ccccc1N(CC(=O)Nc1c(C)n(C)n(-c2ccccc2)c1=O)S(=O)(=O)c1ccccc1,inactive,–
CCCCN1CC(COCc2ccccc2)OCCS1(=O)=O (stereo not given),inactive,–
O=C1NCC(=O)N(Cc2ccccc2)/C1=C/c1ccccc1,inactive,–
N#Cc1cc([N+](=O)[O-])ccc1NC(=O)COC(=O)c1cnccn1,inactive,–
CC[C@]1(c2ccccc2OC)C(=O)N(C(=O)OC)N1C(=O)OC,23.1 µM (active),–
COc1cc(OC)c(C(=O)NNC(=O)c2ccc(NS(=O)(=O)c3cccs3)cc2)cc1OC,inactive,–
COc1ccc(-c2nnc(-c3ccc4ccccc4c3)o2)cc1,inactive,–
Cc1cc(=O)oc2cc(OCCC[n+]3ccccc3)ccc12,inactive,–
CN(C(=O)COC(=O)Cn1cnc2c1c(=O)n(C)c(=O)n2C)C1(C#N)CCCCC1,inactive,–
O=C(CC1Sc2ccccc2NC1=O)NNc1ccc(Cl)c(Cl)c1 (stereo not given),inactive,–
O=C(NCCCn1ccnc1)c1cc(-c2ccccc2)on1,7.31 µM (active),–
CC1O[C@@H](OC2C(O)C(C)O[C@H](OC(=O)[C@]34CCC(C)(C)C[C@H]3C3=CCC5[C@@]6(C)CC(O)C(O[C@@H]7OC(CO)C(O)[C@@H](O)[C@@H]7O)[C@@](C)(C(=O)O)C6CC[C@@]5(C)[C@]3(CO)CC4)C2O[C@H]2OC(C)[C@@H](O[C@@H]3OCC(O[C@@H]4OC(CO)C(O)[C@H](O)C4O)[C@@H](O)[C@@H]3O)[C@H](O)C2O)C(O)C(O)C1O (stereo not given in full),inactive,–
COc1ccc(/C=C/C(=O)Nc2ccc(C34CC5CC(CC(O)(C5)C3)C4)cc2)cc1OC,18.4 µM (active),–
CCOC(=O)c1ccccc1OC(=O)Oc1ccccc1C(=O)OCC,inactive,–
O=C(CSc1ncnc2sccc12)NC1CCS(=O)(=O)C1 (stereo not given),inactive,–
S=c1[nH]nc(-c2cccs2)n1/N=C/c1cccs1,inactive,–
COc1ccc(CN2CCC(n3nccc3NC(=O)CCCc3ccccc3)CC2)cc1C,18.4 µM (active),–
